Assay results reported in PubChem BioAssay (NCATS).
Inconclusive results are not listed. A call without a number means that no potency is given here. Calls of active or inactive are those of the source. The call rests on the fitted dose curve; in most records, active means well fitted inhibition curve with a large enough effect; inconclusive means small, poorly fitted or top-dose-only effect; inactive means no such curve, though single readings can be large or run the other way.

Test system: Zika virus NS2B-NS3 protease (unlinked complex)
Assay: Primary screen GU Rhodamine qHTS for Zika virus inhibitors: Unlinked NS2B-NS3 protease assay (AID 1347159); further: nearly all actives have a fitted effect of over 60% in size
Details: Recombinant ZIKV NS2B-NS3 protease, Rhodamine110 substrate fluorescence; series mostly up to 107 µM
Summary of the method: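 A qHTS format was used, with compound concentrations ranging up to 114 microM. Each compound was preincubated with 25 nM NS2B-NS3 protease, and the substrate was then added at 1.5 microM. Curves were fitted with a 4-parameter Hill model.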

SMILES	Potency
C[C@@H]1CCC2C(C)(C)[C@H](O)[C@H](O)C[C@]2(C)[C@@]12Cc1c(O)cc3c(c1O2)CN(CCCC(=O)O)C3=O (some centres not stated)	inactive
O=C(/C=C/c1ccc(O)cc1)O[C@H]1[C@H](OC2CCCCC2O)O[C@H](CO)[C@@H](O)[C@@H]1O (some centres not stated)	inactive
CC(=O)c1ccc(O[C@@H]2OC[C@@H](O)[C@H](O)[C@H]2O[C@]2(CO)O[C@H](CO)[C@@H](O)[C@@H]2O)c(O)c1	inactive
C[C@@H]1C[C@@H](O)[C@@]2(CO)C(CO)=CCC[C@@H]2[C@@]12C[C@@H](c1ccoc1)OC2=O	inactive
O=C(OCC1OC(Oc2ccc(O)cc2COC(=O)C2(O)C(O)CCC(=O)C2OC(=O)C2C=CCC2)C(OC(=O)C2C=CCC2)C(O)C1O)C1C=CCC1 (configuration not stated)	inactive
CC1(C)C(=O)CCC2(C)C1C(O)C=C1COC(=O)C12O (configuration not stated)	inactive
CC1=C2C[C@H]3OC(=O)[C@H](O)[C@@]4(O)[C@@H](C)[C@@H](O)[C@H](O)C([C@@]2(C)[C@H](O)[C@@H](O)C1)[C@@]34C (some centres not stated)	inactive
CN[C@H](CNC(=O)N1CCC[C@@H]([C@@H](OCCNC(=O)OC)c2cccc(Cl)c2)C1)C[C@H]1CCCOC1	inactive
CSC(=O)OCC1=C[C@@H]2OC(=O)C3=CO[C@@H](O[C@@H]4O[C@H](CO)[C@@H](O)[C@H](O)[C@H]4O)[C@H]1[C@@H]32	inactive
COc1ccc(O[C@@H]2O[C@H](CO)[C@@H](O)[C@H](O)[C@H]2O)cc1OC	inactive
C=C(C(=O)O)[C@@H]1CC[C@@]2(C)CCC[C@@](C)(O)[C@@H]2C1	inactive
CC1=C2CC3C(CCC3(C)O)C(C)(O)CC2OC1=O (configuration not stated)	inactive
CC(C)=C1CC2[C@](C)(CC[C@@H](OC(=O)C3(C)OC3C)[C@@]2(C)O)CC1=O (some centres not stated)	inactive
CCOc1ncc(S(=O)(=O)N2CCN(CC)CC2)cc1-c1nc2c(CC)n(CCOC)nc2c(=O)[nH]1	inactive
O=C(Nc1cc(-c2ccccc2)nn1-c1ccccc1)c1ccc([N+](=O)[O-])cc1	inactive
CC(C)=CCC/C(C)=C/CO[C@@H]1O[C@H](CO[C@@H]2OC[C@](O)(CO)[C@H]2O)[C@@H](O)[C@H](O)[C@H]1O	inactive
COc1cc(C[C@@]2(O)CO[C@@H](c3ccc(O[C@@H]4O[C@H](CO)[C@@H](O)[C@H](O)[C@H]4O)c(OC)c3)[C@H]2CO)ccc1O	inactive
C[C@@H]1O[C@@H](O[C@H]2[C@H](Oc3cc(O)c(C(=O)CCc4ccc(O)cc4)c(O)c3)O[C@H](CO)[C@@H](O)[C@@H]2O)[C@H](O)[C@H](O)[C@H]1O	inactive
C=C(C)C(O)COc1ccc(CC(=O)O)cc1 (configuration not stated)	inactive
O=C(O)/C=C/c1ccc2occc2c1O[C@@H]1O[C@H](CO)[C@@H](O)[C@H](O)[C@H]1O	inactive
O=C(CCc1ccccc1)c1c(O)c([C@@H]2O[C@H](CO)[C@@H](O)[C@H](O)[C@H]2O)c(O)c([C@@H]2O[C@H](CO)[C@@H](O)[C@H](O)[C@H]2O)c1O	inactive
CC(C)(C)NS(=O)(=O)c1ccc(-c2ccc3[nH]nc(N)c3c2)cc1	inactive
COc1c2ccoc2nc2c(OC)c(O[C@@H]3O[C@@H](C)[C@H](O)[C@@H](O[C@@H]4O[C@H](CO)[C@@H](O)[C@H](O)[C@H]4O)[C@H]3OC(C)=O)ccc12	inactive
CNC(C)C(=O)NC(C(=O)N1CCCC1C(=O)Nc1cccc2ncccc12)C(C)C (configuration not stated)	inactive
COC(=O)C1=COC(O[C@@H]2O[C@H](COC(=O)/C=C/c3ccc(O)cc3)[C@@H](O)[C@H](O)[C@H]2O)C2C(CO)=CCC12 (some centres not stated)	inactive
C/C=C(\C)C(=O)OCC1OC(OCC2OC(OC3(CO)OC(CO)C(O)C3O)C(O)C(O)C2O)C(O)C(O)C1O (configuration not stated)	inactive
CC1=CC23[C@H](C=C(C(=O)O)[C@@H]2COC(=O)[C@]3(O)CO)[C@@H]1C (some centres not stated)	inactive
CC1=C(C(=O)OC2OC(COC3OC(CO)C(O)C(O)C3O)C(O)C(O)C2O)C(C)(C)CCC1 (configuration not stated)	inactive
OC[C@H]1O[C@@H](OC[C@H]2O[C@@H](OCc3ccccc3)[C@H](O)[C@@H](O)[C@@H]2O)[C@H](O)[C@@H](O)[C@@H]1O	inactive

Test system: Zika virus NS2B-NS3 protease (linked construct)
Assay: Primary screen NINDS Rhodamine qHTS for Zika virus inhibitors (AID 1347160); further: nearly all actives have a fitted effect of over 55% in size
Details: purified NS2B-NS3 protease, Rhodamine110 substrate fluorescence; series mostly up to 33.1 µM
Summary of the method: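 Kinetic fluorescence (Ex 480 nm, Em 540 nm) over 15 min with 1.5 microM Rhodamine110 peptide and 25 nM linked protease.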

SMILES	Potency
C[C@@H]1CCC2C(C)(C)[C@H](O)[C@H](O)C[C@]2(C)[C@@]12Cc1c(O)cc3c(c1O2)CN(CCCC(=O)O)C3=O (some centres not stated)	inactive
O=C(/C=C/c1ccc(O)cc1)O[C@H]1[C@H](OC2CCCCC2O)O[C@H](CO)[C@@H](O)[C@@H]1O (some centres not stated)	inactive
CC(=O)c1ccc(O[C@@H]2OC[C@@H](O)[C@H](O)[C@H]2O[C@]2(CO)O[C@H](CO)[C@@H](O)[C@@H]2O)c(O)c1	inactive
C[C@@H]1C[C@@H](O)[C@@]2(CO)C(CO)=CCC[C@@H]2[C@@]12C[C@@H](c1ccoc1)OC2=O	inactive
O=C(OCC1OC(Oc2ccc(O)cc2COC(=O)C2(O)C(O)CCC(=O)C2OC(=O)C2C=CCC2)C(OC(=O)C2C=CCC2)C(O)C1O)C1C=CCC1 (configuration not stated)	inactive
CC1(C)C(=O)CCC2(C)C1C(O)C=C1COC(=O)C12O (configuration not stated)	inactive
CC1=CC2=C(C)C(=O)C(C)(O)C(O)C2CO1 (configuration not stated)	inactive
CC1=C2C[C@H]3OC(=O)[C@H](O)[C@@]4(O)[C@@H](C)[C@@H](O)[C@H](O)C([C@@]2(C)[C@H](O)[C@@H](O)C1)[C@@]34C (some centres not stated)	inactive
CN[C@H](CNC(=O)N1CCC[C@@H]([C@@H](OCCNC(=O)OC)c2cccc(Cl)c2)C1)C[C@H]1CCCOC1	inactive
CSC(=O)OCC1=C[C@@H]2OC(=O)C3=CO[C@@H](O[C@@H]4O[C@H](CO)[C@@H](O)[C@H](O)[C@H]4O)[C@H]1[C@@H]32	inactive
CC1=C(CCC(C)O[C@@H]2O[C@H](CO)[C@@H](O)[C@H](O)[C@H]2O)C(C)(C)CC(O)C1 (some centres not stated)	inactive
COc1ccc(O[C@@H]2O[C@H](CO)[C@@H](O)[C@H](O)[C@H]2O)cc1OC	inactive
C[C@@H]1O[C@@H](O[C@H]2[C@@H]3C=CO[C@@H](O[C@@H]4O[C@H](CO)[C@@H](O)[C@H](O)[C@H]4O)[C@@H]3[C@@]3(CO)O[C@@H]23)[C@H](O)[C@H](OC(=O)/C=C/c2ccc(O)c(O)c2)[C@H]1O	inactive
C=C(C(=O)O)[C@@H]1CC[C@@]2(C)CCC[C@@](C)(O)[C@@H]2C1	inactive
CC(C)=C1CC2[C@](C)(CC[C@@H](OC(=O)C3(C)OC3C)[C@@]2(C)O)CC1=O (some centres not stated)	inactive
CCOc1ncc(S(=O)(=O)N2CCN(CC)CC2)cc1-c1nc2c(CC)n(CCOC)nc2c(=O)[nH]1	inactive
O=C(Nc1cc(-c2ccccc2)nn1-c1ccccc1)c1ccc([N+](=O)[O-])cc1	inactive
CC(C)=CCC/C(C)=C/CO[C@@H]1O[C@H](CO[C@@H]2OC[C@](O)(CO)[C@H]2O)[C@@H](O)[C@H](O)[C@H]1O	inactive
Cc1ccc2nc(NC(=O)CSc3nc4c(c(=O)n3-c3ccc(F)cc3)SCC4)sc2c1	inactive

SMILES	Potency
O=C(O)Cn1nnc(-c2ccc(CN(CCCCOc3ccc(CN4CCCC4)cc3)CCc3ccccc3)cc2)n1	inactive
COc1cc(C[C@@]2(O)CO[C@@H](c3ccc(O[C@@H]4O[C@H](CO)[C@@H](O)[C@H](O)[C@H]4O)c(OC)c3)[C@H]2CO)ccc1O	inactive
C[C@@H]1O[C@@H](O[C@H]2[C@H](Oc3cc(O)c(C(=O)CCc4ccc(O)cc4)c(O)c3)O[C@H](CO)[C@@H](O)[C@@H]2O)[C@H](O)[C@H](O)[C@H]1O	inactive
C=C(C)C(O)COc1ccc(CC(=O)O)cc1 (configuration not stated)	inactive
CCC/C=C/C=C/C1CC(O)C(O)C(=O)C1CO (configuration not stated)	inactive
C=C1CC23CC(=O)C4C(CO)(CO)CCCC4(C)C2CCC1C3 (configuration not stated)	inactive
O=C(O)/C=C/c1ccc2occc2c1O[C@@H]1O[C@H](CO)[C@@H](O)[C@H](O)[C@H]1O	inactive
O=C(CCc1ccccc1)c1c(O)c([C@@H]2O[C@H](CO)[C@@H](O)[C@H](O)[C@H]2O)c(O)c([C@@H]2O[C@H](CO)[C@@H](O)[C@H](O)[C@H]2O)c1O	inactive
CC(O)/C=C/C1(O)C(C)C(O)C(O[C@@H]2O[C@H](CO)[C@@H](O)[C@H](O)[C@H]2O)CC1(C)C (some centres not stated)	inactive
CC(C)(C)NS(=O)(=O)c1ccc(-c2ccc3[nH]nc(N)c3c2)cc1	inactive
COc1c2ccoc2nc2c(OC)c(O[C@@H]3O[C@@H](C)[C@H](O)[C@@H](O[C@@H]4O[C@H](CO)[C@@H](O)[C@H](O)[C@H]4O)[C@H]3OC(C)=O)ccc12	inactive
CNC(C)C(=O)NC(C(=O)N1CCCC1C(=O)Nc1cccc2ncccc12)C(C)C (configuration not stated)	inactive
COC(=O)c1ccccc1O[C@@H]1O[C@H](CO[C@@H]2OC[C@@H](O)[C@H](O)[C@H]2O)[C@@H](O)[C@H](O)[C@H]1O	inactive
COC(=O)C1=COC(O[C@@H]2O[C@H](COC(=O)/C=C/c3ccc(O)cc3)[C@@H](O)[C@H](O)[C@H]2O)C2C(CO)=CCC12 (some centres not stated)	inactive
C/C=C(\C)C(=O)OCC1OC(OCC2OC(OC3(CO)OC(CO)C(O)C3O)C(O)C(O)C2O)C(O)C(O)C1O (configuration not stated)	inactive
C[C@H]1[C@H](C)C[C@@H](C(=O)O)C2CC[C@]3(C)C(=CC[C@@H]4[C@@]5(C)CC[C@H](O)C(C)(C)[C@@H]5CC[C@]43C)[C@@H]21 (some centres not stated)	inactive
CC1=CC23[C@H](C=C(C(=O)O)[C@@H]2COC(=O)[C@]3(O)CO)[C@@H]1C (some centres not stated)	inactive
CC1=C(C(=O)OC2OC(COC3OC(CO)C(O)C(O)C3O)C(O)C(O)C2O)C(C)(C)CCC1 (configuration not stated)	inactive
OC[C@H]1O[C@@H](OC[C@H]2O[C@@H](OCc3ccccc3)[C@H](O)[C@@H](O)[C@@H]2O)[C@H](O)[C@@H](O)[C@@H]1O	inactive
